For 40 molecules, outcome and AC50 results are on record in PubChem BioAssay (EPA / NIEHS).

Test [1] addresses Estrogen receptor beta (Homo sapiens) (UniProt Q92731). In words: OT_ER_ERbERb_1440: Odyssey Thera (OT) 24-hour HEK293T Protein-Complementation Assay for Estrogen Receptor-beta/-beta Homodimer (AID 2283380).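 Also: fluorescence gain from ER beta LBD homodimer complementation read by laser scanning cytometry; scored as signal increase over DMSO baseline for both agonists and antagonists.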 The procedure, abridged: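 HEK293T cells stably expressing human ER-beta LBD (aa 310-547) PCA homodimer pair, dosed 24 h; formaldehyde-fixed, Draq5-stained. Readout: increase in nuclear (agonist) or nuclear plus cytoplasmic (antagonist) fluorescence intensity versus DMSO, gain-of-signal fitting.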

For test [2], the target named is Estrogen receptor (Homo sapiens) (UniProt P03372). As to the kind of experiment: OT_ERa_GFPERaERE_0120: Odyssey Thera (OT) 2-hour HeLa Transcription Induction Assay for Estrogen Receptor (AID 2283382). The method in brief: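 HeLa cells were dosed with test chemical and read 2 hours later for GFP-ERα/ERE-linked fluorescent protein induction by fluorescence microscopy. Gain-of-signal was fitted relative to DMSO baseline, quantified by high content image analysis.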

Test [3] deals with Retinoic acid receptor RXR-alpha (Homo sapiens) (UniProt P19793). As to the kind of experiment: OT_NURR1_NURR1RXRa_0480: Odyssey Thera (OT) 8-hour HEK293T Protein Complementation Assay for Nurr1/retinoid X receptor (RXR) (AID 2283385). The procedure, abridged: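 HEK293T cells expressing Nurr1 and RXRα fused to reporter fragments were dosed with compound for 8 hours. Complex formation was read as fluorescence intensity and analysed as gain of signal against DMSO as baseline.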

Test [4] shares this target. In words: OT_NURR1_NURR1RXRa_1440: Odyssey Thera (OT) 24-hour HEK293T Protein Complementation Assay for Nurr1/retinoid X receptor (RXR) (AID 2283386). The method in brief:
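HEK293T cells were dosed with compound and read 24 h later by fluorescence intensity in a protein-fragment complementation format, where Nurr1–RXRα interaction reconstitutes a split reporter. Activity was fitted as gain of signal relative to DMSO baseline.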

The target of test [5] is Peroxisome proliferator-activated receptor gamma (Homo sapiens) (UniProt P37231). As to the kind of experiment: OT_PPARg_PPARgSRC1_0480: Odyssey Thera (OT) 8-hour Protein-Complementation Assay for Peroxisome Proliferator-activated Receptor Gamma / SRC-1 Co-activator (AID 2283387).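 Also: nuclear to cytoplasmic split Venus YFP fluorescence ratio reporting PPARg SRC-1 interaction.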 The procedure, abridged: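 Protein-fragment complementation in HEK293T: Venus YFP halves (residues 1-158, 159-239, mutated to IFP1/IFP2) fused to PPARg/SRC-1. 8 h exposure; N/C ratio at 488 nm; DMSO negative control.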

Test [6] has the same target. In words: OT_PPARg_PPARgSRC1_1440: Odyssey Thera (OT) 24-hour Protein-Complementation Assay for Peroxisome Proliferator-activated Receptor Gamma/ SRC-1 Co-activator (AID 2283388).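 Also: nuclear to cytoplasmic ratio of reconstituted Venus YFP fluorescence in fixed imaged cells.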 The method in brief: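 Cells carrying the PPARg/SRC-1 fragment-complementation reporter receive compound for 24 hours, are fixed and counterstained with Draq5, then imaged. Increased nuclear relative to cytoplasmic YFP fluorescence above DMSO baseline indicates binding activity.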

The target of test [7] is Estrogen receptor (Homo sapiens) (UniProt P03372). As to the kind of experiment: OT_ERa_GFPERaERE_0480: Odyssey Thera (OT) 8-hour HeLa Transcription Induction Assay for Estrogen Receptor (AID 2283381; active = hit-call score of the fitted dose curve at least 0.9, where 1 is the maximum; inactive = score below 0.9). The method in brief: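 HeLa cells dosed with compound and imaged by fluorescence microscopy at 8 h; GFP induction from an ERE reporter quantified by high-content image analysis and fitted as gain of signal against DMSO baseline.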

The nature of test [8]: CEETOX_H295R_11DCORT: CeeTox H295R High-throughput Steroidogenesis Assay for 11-Deoxycortisol (11DCORT) (AID 2283432; active = hit-call score of the fitted dose curve at least 0.9, where 1 is the maximum; inactive = score below 0.9;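 as to AC50: 11-deoxycortisol secreted into the medium measured by LC-MS/MS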). To be noted: actives raise or lower the signal. The method in brief: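 Adrenal carcinoma line H295R, run per OECD 456 with minor changes, was forskolin-stimulated (10 uM, 48 h) before a 48 h chemical exposure at 0.1% DMSO. Secreted 11-deoxycortisol was quantified by HPLC-MS/MS.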

Test [9] in a line: CEETOX_H295R_OHPREG: CeeTox H295R High-throughput Steroidogenesis Assay for OH-Pregnenolone (OHPREG) (AID 2283434; active = hit-call score of the fitted dose curve at least 0.9, where 1 is the maximum; inactive = score below 0.9). As to conditions: actives raise or lower the signal. The method in brief: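 Human adrenal H295R cells were prestimulated 48 h with 10 uM forskolin, then exposed 48 h to chemical in 0.1% DMSO. Medium 17alpha-hydroxypregnenolone was quantified by HPLC-MS/MS after MTBE extraction; bidirectional fitting versus DMSO baseline.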

“And” between values parts separate entries of the source, which are not always exact repeats. Equal entries are not always repeated. Inconclusive results are not listed. More than one record can exist for a structure, and the calls need not agree. The source made the active and inactive calls. The calls were made as follows, unless noted: active = hit-call score of the fitted dose curve at least 0.9, where 1 is the maximum; inconclusive = response in the unintended direction; inactive = score below 0.9.

Estrogen receptor (Homo sapiens), sequence (P03372 whole entry, looked up): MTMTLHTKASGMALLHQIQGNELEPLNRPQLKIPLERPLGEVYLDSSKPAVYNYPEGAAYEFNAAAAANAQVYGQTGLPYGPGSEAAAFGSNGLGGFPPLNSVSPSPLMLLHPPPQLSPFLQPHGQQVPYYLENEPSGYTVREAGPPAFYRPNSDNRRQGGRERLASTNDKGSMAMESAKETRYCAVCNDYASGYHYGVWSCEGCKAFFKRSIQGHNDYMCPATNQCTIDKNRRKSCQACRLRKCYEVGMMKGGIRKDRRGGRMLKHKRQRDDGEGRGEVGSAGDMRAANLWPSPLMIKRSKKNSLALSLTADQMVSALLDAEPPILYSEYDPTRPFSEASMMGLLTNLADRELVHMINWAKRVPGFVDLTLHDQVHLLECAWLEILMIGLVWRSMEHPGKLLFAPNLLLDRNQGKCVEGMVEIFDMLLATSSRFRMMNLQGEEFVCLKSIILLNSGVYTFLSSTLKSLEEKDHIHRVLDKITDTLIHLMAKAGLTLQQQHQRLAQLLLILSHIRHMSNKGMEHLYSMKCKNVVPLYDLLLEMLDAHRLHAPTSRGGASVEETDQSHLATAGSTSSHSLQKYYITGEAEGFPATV
Estrogen receptor beta (Homo sapiens), sequence (Q92731 whole entry, looked up, the tested form may be a part): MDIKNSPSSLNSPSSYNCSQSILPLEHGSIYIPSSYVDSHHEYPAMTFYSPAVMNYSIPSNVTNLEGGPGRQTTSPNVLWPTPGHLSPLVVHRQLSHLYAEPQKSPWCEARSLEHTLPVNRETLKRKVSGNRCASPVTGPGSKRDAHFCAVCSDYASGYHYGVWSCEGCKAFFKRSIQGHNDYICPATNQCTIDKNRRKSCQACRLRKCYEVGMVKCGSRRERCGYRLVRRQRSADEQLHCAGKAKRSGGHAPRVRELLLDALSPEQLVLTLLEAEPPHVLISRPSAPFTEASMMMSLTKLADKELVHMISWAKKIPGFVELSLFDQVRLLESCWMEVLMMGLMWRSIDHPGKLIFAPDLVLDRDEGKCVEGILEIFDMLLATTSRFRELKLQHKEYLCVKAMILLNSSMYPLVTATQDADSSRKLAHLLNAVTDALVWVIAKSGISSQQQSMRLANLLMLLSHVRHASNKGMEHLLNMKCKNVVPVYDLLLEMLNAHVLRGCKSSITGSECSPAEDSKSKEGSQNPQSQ
Peroxisome proliferator-activated receptor gamma (Homo sapiens), sequence (P37231 whole entry, looked up, the tested form may be a part): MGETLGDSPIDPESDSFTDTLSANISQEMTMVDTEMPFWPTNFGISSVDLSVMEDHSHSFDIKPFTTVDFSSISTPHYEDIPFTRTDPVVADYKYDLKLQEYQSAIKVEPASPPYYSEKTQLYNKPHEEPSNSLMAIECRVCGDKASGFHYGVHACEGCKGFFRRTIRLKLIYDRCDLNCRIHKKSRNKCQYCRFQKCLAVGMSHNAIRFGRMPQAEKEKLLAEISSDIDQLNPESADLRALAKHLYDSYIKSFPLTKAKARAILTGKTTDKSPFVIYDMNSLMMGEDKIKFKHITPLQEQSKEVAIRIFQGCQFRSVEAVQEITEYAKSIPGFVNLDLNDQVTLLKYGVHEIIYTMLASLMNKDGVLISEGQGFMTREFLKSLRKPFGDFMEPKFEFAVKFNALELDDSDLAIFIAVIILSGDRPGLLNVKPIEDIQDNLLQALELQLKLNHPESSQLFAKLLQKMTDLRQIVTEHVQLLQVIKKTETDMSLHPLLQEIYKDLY
Retinoic acid receptor RXR-alpha (Homo sapiens), sequence (P19793 whole entry, looked up, the tested form may be a part): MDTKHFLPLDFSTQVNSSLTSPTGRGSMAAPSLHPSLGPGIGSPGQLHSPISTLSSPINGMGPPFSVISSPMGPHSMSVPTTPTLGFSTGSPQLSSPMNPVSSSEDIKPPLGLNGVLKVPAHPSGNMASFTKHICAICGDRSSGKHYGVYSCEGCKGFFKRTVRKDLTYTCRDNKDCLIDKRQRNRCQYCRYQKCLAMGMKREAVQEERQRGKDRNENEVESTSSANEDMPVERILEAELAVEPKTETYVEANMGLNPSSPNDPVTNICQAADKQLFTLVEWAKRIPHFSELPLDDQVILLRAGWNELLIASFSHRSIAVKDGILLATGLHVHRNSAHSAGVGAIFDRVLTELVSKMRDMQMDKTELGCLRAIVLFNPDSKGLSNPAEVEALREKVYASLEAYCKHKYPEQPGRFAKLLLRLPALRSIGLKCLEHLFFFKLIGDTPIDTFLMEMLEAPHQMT

For `Nc1c(Cl)c(Cl)nc(C(=O)O)c1Cl`, the molecule was classed as inactive in test [1], in test [2], in test [3], in test [4], in test [5] and in test [6].
With `CC(C)Oc1cccc(NC(=O)c2ccccc2C(F)(F)F)c1`, the call in test [1], in test [7], in test [2], in [3], in test [4] and in test [5] was inactive. Further, the result in [6] and in test [9] was inactive. Further, in [8], the half-maximal activity concentration (AC50) is 28.9 µM (active).
Consider `COc1cc(Cl)c(OC)cc1Cl`, for which the molecule was classed as inactive in test [1], in test [7], in test [2], in test [3], in test [4] and in [5]. Also, the result in test [6], in test [8] and in [9] was inactive.
As for `C=C(C)CN(CC)c1c([N+](=O)[O-])cc(C(F)(F)F)cc1[N+](=O)[O-]`, the outcome in [1], in [7], in test [3], in test [4], in [5] and in test [6] was inactive. For the same molecule, the concentration at half-maximal activity (AC50) in test [2] is 12.1 µM (active).
With `Cc1cc(C)nc(Nc2ccccc2)n1`, the molecule was called inactive in test [2], in test [4], in test [5] and in [6].
Regarding `Cn1c(-c2ccccc2)cc(-c2ccccc2)[n+]1C`, the molecule was classed as inactive in [1], in test [2], in test [3], in test [4], in test [5] and in test [6].
For the molecule `CS(=O)(=O)c1ccc(C(=O)C2C(=O)CCCC2=O)c([N+](=O)[O-])c1`, the molecule was called inactive in test [1], in [2], in [3], in test [5] and in [6].
Take `CCOC(=O)C(C)OC(=O)c1cc(Oc2ccc(C(F)(F)F)cc2Cl)ccc1[N+](=O)[O-]` (centres undefined): the molecule was classed as inactive in test [1], in test [2], in test [3], in test [4], in test [5] and in test [6]. Also, the molecule was called inactive in [8] and in [9].
Regarding `CN=C=S`, the molecule was called inactive in [2], in [3], in test [4], in test [5] and in test [6].
On to `O=P(O)(O)CCCl`, for which the result in test [2], in [3], in [4], in [5] and in test [6] was inactive.
Turning to `COP(=O)(OC)O/C(C)=C/C(=O)N(C)C`, the molecule was classed as inactive in [1], in test [2], in test [3], in test [4], in test [5] and in test [6].
As for `CO/N=C(/C1=NOCCO1)c1ccccc1Oc1ncnc(Oc2ccccc2Cl)c1F`, the molecule was classed as inactive in test [2], in test [3], in test [5] and in [6].
`COC(=O)NC(=S)Nc1ccccc1NC(=S)NC(=O)OC`: the outcome in test [1], in test [2], in test [4], in [5], in [6] and in [8] was inactive. In addition, the outcome in [9] was inactive.
Take `CC1(C)CON(Cc2ccccc2Cl)C1=O`: the molecule was classed as inactive in test [1], in test [2], in test [3], in [4], in [5] and in test [6]. Also, the result in test [9] was inactive.
Regarding `COCC(=O)N(c1c(C)cccc1C)C(C)C(=O)OC` (centres undefined), the outcome in [1], in test [2], in test [3], in test [4], in test [5] and in test [6] was inactive. The call in [9] was inactive.
For the molecule `Clc1nc(Cl)nc(Nc2ccccc2Cl)n1`, the molecule was classed as inactive in [1], in test [2], in test [3], in [4], in test [5] and in [6]. Besides, the call in test [8] and in [9] was inactive.
In the case of `CCNC(=O)NC(=O)C(C#N)=NOC`, the outcome in test [2], in test [3], in test [4], in test [5] and in [6] was inactive. Besides, the half-maximal activity concentration (AC50) in [4] is 29.6 µM (active).
Consider `CCOc1nc(F)cc2nc(S(=O)(=O)Nc3c(Cl)cccc3Cl)nn12`, for which the outcome in [1], in test [2], in test [3], in [4], in [5] and in [6] was inactive.
With `O=C(O)c1c(Cl)ccc2cc(Cl)cnc12`, the molecule was called inactive in [1], in [2], in test [3], in test [4], in [5] and in test [6].
Consider `CN/C(=N\[N+](=O)[O-])NCc1cnc(Cl)s1`, for which the molecule was called inactive in [1], in [2], in test [3], in [4], in test [5] and in test [6]. The outcome in test [9] was inactive.
Regarding `Cc1nc(N(C)C)nc(OC(=O)N(C)C)c1C`, the call in [1], in test [2], in [3], in [4], in [5] and in [6] was inactive. In addition, the molecule was called inactive in test [8] and in test [9].
For `CCN(CC)C(=O)C(C)Oc1cccc2ccccc12` (centres undefined), the outcome in test [1], in test [2], in test [3], in test [4], in [5] and in test [6] was inactive. Also, the call in [9] was inactive.
As to `CS(=O)(=O)c1cc(C(F)(F)F)ccc1C(=O)c1cnoc1C1CC1`, the outcome in test [1], in test [2], in [3], in test [4], in test [5] and in test [6] was inactive.
With `CNC(=O)Oc1cccc2ccccc12`, the call in test [7], in test [3] and in test [9] was inactive.
Regarding `O=C1C2CC=CCC2C(=O)N1SC(Cl)(Cl)Cl` (centres undefined), the call in [1], in test [2], in test [5], in test [6] and in [9] was inactive.
`N#Cc1c(Cl)cccc1Cl`: the outcome in test [1], in test [2], in test [3], in test [4], in test [5] and in test [6] was inactive. Besides, the molecule was classed as inactive in test [8] and in [9].
Turning to `CC(C)NC(=O)N1CC(=O)N(c2cc(Cl)cc(Cl)c2)C1=O`, the outcome in test [7], in test [2], in test [5] and in test [6] was inactive. The AC50 in test [9] is 10.3 µM (active).
Take `O=C(Nc1ccccc1-c1ccc(Cl)cc1)c1cccnc1Cl`: the molecule was classed as inactive in [1], in test [2], in [3], in test [4], in test [5] and in [6]. Also, the outcome in test [8] and in [9] was inactive.
In the case of `O=c1n(Cl)c(=O)n(Cl)c(=O)n1Cl`, the outcome in test [1], in test [2], in test [3], in [4], in test [5] and in [6] was inactive.
For `CCOc1cc(C(C)(C)C)ccc1C1COC(c2c(F)cccc2F)=N1` (centres undefined), the call in test [1], in test [2], in test [3], in test [5] and in test [6] was inactive. In addition, the AC50 in [4] was 18.5 µM (active) and 20.6 µM (active).
Regarding `CCCCC(C#N)(Cn1cncn1)c1ccc(Cl)cc1` (centres undefined), the call in [2], in test [3], in [5] and in test [6] was inactive. The AC50 was 51 µM (active) in test [8] and 7.87 µM (active) in test [9].
Take `COCC(C)N(C(=O)CCl)c1c(C)csc1C` (centres undefined): the molecule was called inactive in test [7], in test [2], in [3], in test [4], in test [5] and in test [6].
On to `Cc1c(COC(=O)[C@@H]2[C@H](/C=C(\Cl)C(F)(F)F)C2(C)C)cccc1-c1ccccc1`, for which the call in test [1], in [2], in test [3], in [4], in test [5] and in test [6] was inactive. In addition, the result in [9] was inactive.
Turning to `CC(C)=CC1C(C(=O)OCc2coc(Cc3ccccc3)c2)C1(C)C` (centres undefined), the call in [2], in test [3], in test [5] and in [6] was inactive. In test [4], the AC50 was 20.3 µM (active).
`CC(C)N1C(=O)c2ccccc2NS1(=O)=O`: the molecule was classed as inactive in test [2], in test [5] and in test [6].
Regarding `N#Cc1c[nH]cc1-c1cccc2c1OC(F)(F)O2`, the call in test [2], in test [4], in test [5] and in test [6] was inactive.
Turning to `CCOc1nc(C(Cl)(Cl)Cl)ns1`, the outcome in test [1], in test [2], in test [3], in test [4], in test [5] and in test [6] was inactive. Moreover, the outcome in test [9] was inactive.
For `CCOP(=S)(OCC)Oc1nc(Cl)n(C(C)C)n1`, the outcome in test [2], in test [5], in test [6], in test [8] and in test [9] was inactive.
For `N#CN=C1SCCN1Cc1ccc(Cl)nc1`, the molecule was called inactive in test [2], in test [3], in test [5], in [6] and in [8]. Moreover, the concentration at half-maximal activity (AC50) in test [9] was 50 µM (active).
As for `CC(C)C1(C)N=C(c2ncccc2C(=O)O)NC1=O` (centres undefined), the molecule was called inactive in [7], in [2], in test [4], in test [5] and in test [6].

A word on the AC50: it is the midpoint of the concentration-response curve, whichever way the signal moves.
